Assay results reported in the supplement of paper PMC10849652.
Targets with a hit are over-represented here; the source holds about 8,800 in all. About 0.5% of all pairs of compound and target were hits. Values without a mark were called inactive.

Tests used:
Assay in all cases: log2 fold change, soluble protein after heating vs DMSO (PISA); higher = thermal stabilisation; K562 lysate, 10 uM; active = over 0.2 and 3.5 SD of the protein, either way, in both replicates (recomputed)
[1] = compound: CCCS(=O)(=O)Nc1ccc(F)c(C(=O)c2c[nH]c3ncc(-c4ccc(Cl)cc4)cc23)c1F [vemurafenib]
Outline: (§1)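 Values give the log-two fold change in thermal stability against solvent controls, from duplicates. Crude K562 extract at 1 mg/mL protein, made by dounce homogenisation in PBS pH 7.4 with 1 mM MgCl2, was treated with 10 μM compound for 30 min. After 3 min heating across 48°C-58°C, aliquots were pooled, adjusted to 0.5% NP-40 at 4°C and centrifuged at 21,000xg for 90 min. The supernatant was measured by TMTpro 16plex LC-MS/MS with channel sums equalised.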

[2] = compound: CCCS(=O)(=O)Nc1ccc(F)c(C(=O)c2c[nH]c3ncc(Cl)cc23)c1F
Outline: as §1

[3] = compound: CCN(CCCOc1ccc2c(Nc3cc(CC(=O)Nc4cccc(F)c4)[nH]n3)ncnc2c1)CCOP(=O)(O)O [barasertib]
Outline: as §1

[4] = compound: CC[C@@H]1C(=O)N(C)c2cnc(Nc3ccc(C(=O)NC4CCN(C)CC4)cc3OC)nc2N1C1CCCC1
Outline: as §1

[5] = compound: CC[C@@H]1C(=O)N(C)c2cnc(Nc3ccc(C(=O)N[C@H]4CC[C@H](N5CCN(CC6CC6)CC5)CC4)cc3OC)nc2N1C(C)C [volasertib]
Outline: as §1

[6] = compound: CCn1c(C(=O)N(C2CC2)C2CC2)cc2c3c(ncn3C)c(Nc3cc(C)n(C)n3)nc21
Outline: as §1

[7] = compound: CCn1cc(-c2ccnc3[nH]c(-c4cccc(CN(C)C)c4)cc23)c(-c2ccc(NC(=O)N(C)C)cc2)n1
Outline: as §1

[8] = compound: CN1CCC(CNc2ccc3ncc(-c4cccc(OC(F)(F)F)c4)n3n2)CC1
Outline: as §1

[9] = compound: CN1CCN(CCOc2cc(OC3CCOCC3)c3c(Nc4c(Cl)ccc5c4OCO5)ncnc3c2)CC1 [saracatinib]
Outline: as §1

[10] = compound: CN1CCN(c2nc(C3=C(c4c[nH]c5ccccc45)C(=O)NC3=O)c3ccccc3n2)CC1 [sotrastaurin]
Outline: as §1

[11] = compound: CN1CC[C@H](c2c(O)cc(O)c3c(=O)cc(-c4ccccc4Cl)oc23)[C@H](O)C1 [alvocidib]
Outline: as §1

[12] = compound: CN1CCc2c(c3ccccc3n2Cc2ccc(C(=O)NO)cc2)C1 [Tubastatin A]
Outline: as §1

[13] = compound: CNC(=O)C1=CC=CC=C1NC2=NC(=NC=C2Cl)NC3=C(C=C(C=C3)N4CCOCC4)OC
Outline: as §1

[14] = compound: CNC(=O)c1ccc(Nc2ncc(C(F)(F)F)c(NCc3nccnc3N(C)S(C)(=O)=O)n2)cc1 [defactinib]
Outline: as §1

[15] = compound: CNc1nc(-c2ccc3c(N)n[nH]c3c2)cc(N2C[C@@H](C(=O)NC3CCCCC3)CC[C@H]2C)n1
Outline: as §1

[16] = compound: COC(=O)N[C@@H](C)CNc1nccc(-c2cn(C(C)C)nc2-c2cc(Cl)cc(NS(C)(=O)=O)c2F)n1 [encorafenib]
Outline: as §1

[17] = compound: COC(=O)[C@H](CCSC)NC(=O)C1=C(C=C(C=C1)NC[C@H](CS)N)C2=CC=CC=C2
Outline: as §1

[18] = compound: COc1cc2nc(-c3cc(F)ccc3O)nc(N[C@@H]3CNC[C@H]3C(C)(C)O)c2cc1OC
Outline: as §1

[19] = compound: COc1cc(Nc2ncc3c(n2)-c2ccc(Cl)cc2C(c2c(F)cccc2OC)=NC3)ccc1C(=O)O [alisertib]
Outline: as §1

[20] = compound: COc1cc2ncnc(Nc3ccc(F)c(Cl)c3)c2cc1OCCCN1CCOCC1 [gefitinib]
Outline: as §1

Sequence of UniProt P55210 (P55210 whole entry, looked up): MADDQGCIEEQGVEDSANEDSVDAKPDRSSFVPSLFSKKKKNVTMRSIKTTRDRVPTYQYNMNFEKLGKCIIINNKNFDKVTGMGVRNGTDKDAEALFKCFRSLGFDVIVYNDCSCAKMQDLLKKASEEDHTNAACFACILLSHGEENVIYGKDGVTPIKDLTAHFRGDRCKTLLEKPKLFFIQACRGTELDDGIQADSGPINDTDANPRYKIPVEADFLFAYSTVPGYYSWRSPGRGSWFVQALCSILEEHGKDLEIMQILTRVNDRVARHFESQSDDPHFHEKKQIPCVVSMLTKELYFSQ
Sequence of UniProt O95260 (O95260 whole entry, looked up): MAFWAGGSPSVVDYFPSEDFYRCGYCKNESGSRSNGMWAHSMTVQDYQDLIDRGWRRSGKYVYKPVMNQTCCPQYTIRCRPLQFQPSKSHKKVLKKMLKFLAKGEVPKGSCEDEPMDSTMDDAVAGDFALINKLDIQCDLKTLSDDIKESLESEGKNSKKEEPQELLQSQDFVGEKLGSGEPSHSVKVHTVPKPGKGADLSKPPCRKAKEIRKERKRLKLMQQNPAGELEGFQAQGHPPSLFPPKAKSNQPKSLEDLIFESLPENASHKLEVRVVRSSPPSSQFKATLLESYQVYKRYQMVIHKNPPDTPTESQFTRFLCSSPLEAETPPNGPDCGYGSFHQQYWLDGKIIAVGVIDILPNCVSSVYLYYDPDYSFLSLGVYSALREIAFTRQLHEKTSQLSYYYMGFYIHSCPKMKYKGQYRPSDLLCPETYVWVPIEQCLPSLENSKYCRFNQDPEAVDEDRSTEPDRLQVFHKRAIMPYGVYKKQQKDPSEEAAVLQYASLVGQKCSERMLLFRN
Sequence of UniProt Q7Z4R8 (Q7Z4R8 whole entry, looked up): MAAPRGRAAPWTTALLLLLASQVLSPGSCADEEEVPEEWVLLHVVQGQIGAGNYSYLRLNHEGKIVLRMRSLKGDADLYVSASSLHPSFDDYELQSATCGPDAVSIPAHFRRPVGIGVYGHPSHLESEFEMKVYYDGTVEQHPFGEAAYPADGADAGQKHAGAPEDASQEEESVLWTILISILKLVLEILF
Sequence of UniProt Q9UQ88 (Q9UQ88 whole entry, looked up): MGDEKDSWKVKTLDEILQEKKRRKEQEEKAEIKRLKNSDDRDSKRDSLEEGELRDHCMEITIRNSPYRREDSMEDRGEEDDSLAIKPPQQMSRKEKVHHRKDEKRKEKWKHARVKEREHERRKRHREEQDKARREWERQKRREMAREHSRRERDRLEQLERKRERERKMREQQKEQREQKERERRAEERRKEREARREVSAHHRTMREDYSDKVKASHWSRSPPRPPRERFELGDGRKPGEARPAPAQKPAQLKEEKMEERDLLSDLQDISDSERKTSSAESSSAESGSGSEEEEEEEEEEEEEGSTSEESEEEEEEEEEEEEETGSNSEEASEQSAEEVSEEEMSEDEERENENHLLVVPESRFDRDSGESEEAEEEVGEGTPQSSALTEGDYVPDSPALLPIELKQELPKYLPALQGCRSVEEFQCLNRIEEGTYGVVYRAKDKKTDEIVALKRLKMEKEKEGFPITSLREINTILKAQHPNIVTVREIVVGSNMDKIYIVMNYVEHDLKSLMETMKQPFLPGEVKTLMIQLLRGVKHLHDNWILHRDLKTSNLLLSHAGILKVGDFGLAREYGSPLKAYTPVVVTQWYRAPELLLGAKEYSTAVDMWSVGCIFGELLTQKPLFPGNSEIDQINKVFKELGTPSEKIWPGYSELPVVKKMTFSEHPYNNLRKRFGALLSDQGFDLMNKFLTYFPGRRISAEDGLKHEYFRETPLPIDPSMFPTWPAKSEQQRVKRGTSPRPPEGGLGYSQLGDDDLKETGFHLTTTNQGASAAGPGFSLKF
Sequence of UniProt Q00537 (Q00537 whole entry, looked up): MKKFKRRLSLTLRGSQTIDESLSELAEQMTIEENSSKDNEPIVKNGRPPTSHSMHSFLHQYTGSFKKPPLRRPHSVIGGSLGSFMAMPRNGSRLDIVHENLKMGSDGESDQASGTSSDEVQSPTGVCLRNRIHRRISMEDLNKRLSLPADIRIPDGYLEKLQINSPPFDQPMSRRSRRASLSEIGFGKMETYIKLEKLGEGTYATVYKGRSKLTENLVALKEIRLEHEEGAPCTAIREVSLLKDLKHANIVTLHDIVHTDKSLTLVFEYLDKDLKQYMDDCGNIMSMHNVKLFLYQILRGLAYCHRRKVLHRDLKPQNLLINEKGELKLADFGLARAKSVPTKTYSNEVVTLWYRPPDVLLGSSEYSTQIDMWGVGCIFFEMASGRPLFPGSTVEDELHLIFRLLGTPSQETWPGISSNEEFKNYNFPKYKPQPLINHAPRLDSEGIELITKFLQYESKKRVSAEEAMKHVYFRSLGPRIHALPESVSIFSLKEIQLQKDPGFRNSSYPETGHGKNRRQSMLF
Sequence of UniProt Q6P4H8 (Q6P4H8 whole entry, looked up): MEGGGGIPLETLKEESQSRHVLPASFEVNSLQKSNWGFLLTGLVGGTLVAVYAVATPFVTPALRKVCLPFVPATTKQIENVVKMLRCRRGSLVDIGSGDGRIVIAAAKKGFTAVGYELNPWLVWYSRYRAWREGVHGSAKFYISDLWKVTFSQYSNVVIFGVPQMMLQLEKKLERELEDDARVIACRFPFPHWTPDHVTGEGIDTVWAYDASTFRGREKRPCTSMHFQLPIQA
Sequence of UniProt Q53HL2 (Q53HL2 whole entry, looked up): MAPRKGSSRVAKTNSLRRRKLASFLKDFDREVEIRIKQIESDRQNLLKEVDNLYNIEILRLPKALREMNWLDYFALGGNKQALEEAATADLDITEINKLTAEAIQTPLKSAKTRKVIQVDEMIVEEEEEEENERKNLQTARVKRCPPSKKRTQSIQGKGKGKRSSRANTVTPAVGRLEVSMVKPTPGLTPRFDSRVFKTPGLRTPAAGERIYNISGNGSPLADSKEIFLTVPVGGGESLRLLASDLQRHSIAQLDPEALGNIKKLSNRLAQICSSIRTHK
Sequence of UniProt Q7Z7K6 (Q7Z7K6 whole entry, looked up): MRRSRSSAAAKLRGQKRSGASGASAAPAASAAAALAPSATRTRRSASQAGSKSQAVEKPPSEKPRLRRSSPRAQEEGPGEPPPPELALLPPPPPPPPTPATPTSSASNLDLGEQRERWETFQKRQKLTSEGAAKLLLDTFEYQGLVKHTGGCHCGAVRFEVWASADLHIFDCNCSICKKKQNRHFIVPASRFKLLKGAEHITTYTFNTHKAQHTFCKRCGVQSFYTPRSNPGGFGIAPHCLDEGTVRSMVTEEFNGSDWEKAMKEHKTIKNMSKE
Sequence of UniProt Q96NL8 (Q96NL8 whole entry, looked up): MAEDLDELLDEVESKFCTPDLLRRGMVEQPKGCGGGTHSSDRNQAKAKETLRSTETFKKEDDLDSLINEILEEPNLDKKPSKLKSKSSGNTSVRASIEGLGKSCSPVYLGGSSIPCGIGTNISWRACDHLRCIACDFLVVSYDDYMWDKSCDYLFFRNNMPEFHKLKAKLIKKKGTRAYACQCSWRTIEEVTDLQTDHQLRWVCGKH
Sequence of UniProt Q96L58 (Q96L58 whole entry, looked up): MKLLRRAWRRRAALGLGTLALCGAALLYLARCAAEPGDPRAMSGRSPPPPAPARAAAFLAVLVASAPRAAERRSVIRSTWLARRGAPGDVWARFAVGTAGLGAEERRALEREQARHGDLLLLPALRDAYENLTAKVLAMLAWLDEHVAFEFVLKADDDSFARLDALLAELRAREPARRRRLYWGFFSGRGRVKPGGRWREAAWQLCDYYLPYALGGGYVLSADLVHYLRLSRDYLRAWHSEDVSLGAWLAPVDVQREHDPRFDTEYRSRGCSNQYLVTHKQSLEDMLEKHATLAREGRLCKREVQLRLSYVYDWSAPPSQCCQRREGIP
Sequence of UniProt Q14012 (Q14012 whole entry, looked up): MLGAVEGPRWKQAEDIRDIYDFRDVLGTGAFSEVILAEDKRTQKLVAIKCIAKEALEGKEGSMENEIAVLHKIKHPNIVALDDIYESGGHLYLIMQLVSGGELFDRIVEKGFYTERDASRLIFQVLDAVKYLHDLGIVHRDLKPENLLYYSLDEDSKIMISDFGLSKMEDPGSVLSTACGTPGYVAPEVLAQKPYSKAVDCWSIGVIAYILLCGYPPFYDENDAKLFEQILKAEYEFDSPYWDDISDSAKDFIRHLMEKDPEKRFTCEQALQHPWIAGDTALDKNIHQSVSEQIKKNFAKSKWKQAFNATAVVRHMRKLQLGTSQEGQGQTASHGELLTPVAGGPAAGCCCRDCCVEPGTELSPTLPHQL
Sequence of UniProt Q9NQS1 (Q9NQS1 whole entry, looked up): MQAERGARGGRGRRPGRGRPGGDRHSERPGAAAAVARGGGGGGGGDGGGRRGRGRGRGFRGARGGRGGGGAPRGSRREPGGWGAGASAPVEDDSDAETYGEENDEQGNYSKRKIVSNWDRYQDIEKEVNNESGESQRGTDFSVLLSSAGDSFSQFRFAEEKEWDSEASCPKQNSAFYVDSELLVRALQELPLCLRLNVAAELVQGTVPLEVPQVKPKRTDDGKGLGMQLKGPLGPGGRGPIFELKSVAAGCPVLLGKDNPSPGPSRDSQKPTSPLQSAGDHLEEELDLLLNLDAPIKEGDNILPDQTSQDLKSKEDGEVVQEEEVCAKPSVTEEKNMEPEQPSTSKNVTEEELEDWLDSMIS
Sequence of UniProt Q12983 (Q12983 whole entry, looked up): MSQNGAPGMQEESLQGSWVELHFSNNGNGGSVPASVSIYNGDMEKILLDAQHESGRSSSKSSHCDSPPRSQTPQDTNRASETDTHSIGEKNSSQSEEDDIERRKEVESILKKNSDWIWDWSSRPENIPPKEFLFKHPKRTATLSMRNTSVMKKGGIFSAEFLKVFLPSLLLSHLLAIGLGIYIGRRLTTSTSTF

Target | log2 fold change [1] | log2 fold change [2] | log2 fold change [3] | log2 fold change [4] | log2 fold change [5] | log2 fold change [6] | log2 fold change [7] | log2 fold change [8] | log2 fold change [9] | log2 fold change [10] | log2 fold change [11] | log2 fold change [12] | log2 fold change [13] | log2 fold change [14] | log2 fold change [15] | log2 fold change [16] | log2 fold change [17] | log2 fold change [18] | log2 fold change [19] | log2 fold change [20]
C8orf37 (UniProt Q96NL8) | 0.081 | -0.061 | -0.062 | 0.058 | -0.043 | -0.075 | 0.225 | 0.166 | -0.06 | 0.072 | -0.146 | 0.022 | -0.035 | 0.281 | -0.099 | 0.018 | -0.011 | 0.162 | – | –
CAMK1 (UniProt Q14012) | -0.094 | – | 0.027 | 0.106 | -0.018 | -0.06 | -0.095 | 0.272 | -0.061 | -0.016 | -0.074 | 0 | 0.067 | 0.04 | -0.036 | -0.054 | -0.032 | 0.029 | 0.016 | -0.01
BNIP3 (UniProt Q12983) | – | 0.035 | -0.037 | 0.069 | 0.116 | -0.023 | -0.307 | 0.149 | 0.118 | 0.03 | -0.065 | -0.058 | 0.076 | – | 0.081 | 0.015 | 0.018 | -0.128 | -0.043 | 0.021
CDK11A (UniProt Q9UQ88) | – | -0.019 | 0.029 | – | -0.135 | 0.047 | 0.127 | -0.099 | -0.069 | -0.026 | 0.077 | -0.172 | -0.011 | – | 0.023 | – | – | -0.037 | -0.023 | 0
BMT2 (UniProt Q1RMZ1) | – | – | – | – | – | – | 0.004 | 0.096 | – | – | -0.004 | – | – | – | – | – | – | – | 0.025 | -0.27
CASP7 isoform 3 (UniProt P55210) | – | -0.117 | 0.059 | -0.148 | -0.049 | -0.119 | – | – | 0.056 | -0.091 | – | -0.051 | -0.016 | – | -0.059 | 0.16 | 0.379 (active) | 0.079 | -0.058 | 0.108
CAPNS1 (UniProt U3KPR7) | – | -0.125 | 0.424 | – | -0.01 | – | – | – | – | – | – | – | – | – | – | – | – | 0.024 | -0.069 | 0.165
B3GALT6 (UniProt Q96L58) | – | – | 0.002 | – | – | 0.115 | – | – | -0.172 | 0.067 | – | 0.051 | -0.025 | – | 0.059 | – | – | – | – | –
ATE1 (UniProt O95260) | – | 0.061 | -0.051 | – | 0.002 | – | 0.082 | 0.003 | – | 0.021 | -0.024 | – | – | – | – | – | – | 0.044 | – | –
CEP128 (UniProt Q6ZU80) | -0.025 | – | 0.124 | -0.132 | – | 0.375 | -1.27 (active) | 0.369 | 0.07 | – | -0.294 | 0.565 | – | -0.052 | -0.037 | 0.064 | 0.031 | – | – | –
CAD (UniProt H7BZB3) | -0.063 | – | – | 0.144 | – | – | -0.02 | -0.027 | – | – | 0.005 | – | 0.28 | 0.036 | – | 0.113 | 0.059 | – | – | –
CCDC130 (UniProt P13994) | – | – | 0.045 | 0.036 | – | -0.027 | – | – | – | 0.147 | – | -0.066 | -0.275 | – | – | -0.015 | 0.09 | – | – | –
CDC14A isoform 2 (UniProt Q9UNH5) | – | -0.271 | – | – | 0.085 | 0.101 | – | – | – | 0.058 | – | 0.272 | – | – | – | – | – | 0.019 | 0.075 | 0.078
AVEN (UniProt Q9NQS1) | 0.177 | – | -0.091 | 0.117 | – | -0.025 | -0.651 (active) | 0.167 | 0 | -0.007 | -0.047 | -0.154 | 0.049 | -0.097 | 0.082 | 0.017 | 0.016 | – | 0.061 | -0.09
CDK17 isoform 2 (UniProt Q00537) | -0.115 | – | 0.011 | -0.078 | – | -0.007 | 0.091 | -0.299 | -0.017 | 0.03 | 0.599 (active) | -0.015 | -0.051 | 0.139 | -0.018 | 0.099 | -0.129 | – | -0.121 | -0.132
CCAR2 (UniProt G3V119) | – | 0.087 | – | – | -0.074 | – | – | – | – | – | – | – | – | – | – | – | – | -0.032 | – | –
C6orf120 (UniProt Q7Z4R8) | – | -0.127 | 0.096 | – | 0.051 | – | -0.005 | 0.049 | 0.004 | – | 0.096 | – | 0.031 | – | 0.066 | – | – | -0.026 | – | –
CDCA8 (UniProt Q53HL2) | 0.025 | – | 0.106 | 0.051 | – | – | 0.677 (active) | -0.034 | 0.171 | – | 0.091 | – | 0.054 | 0.144 | -0.061 | 0.003 | -0.044 | – | 0.034 | 0.04
ATPSCKMT (UniProt Q6P4H8) | – | – | -0.019 | 0.171 | – | 0.077 | – | – | 0.053 | -0.007 | – | -0.368 (active) | – | – | -0.027 | -0.176 | 0.17 | – | – | –
CENPV (UniProt Q7Z7K6) | -0.104 | – | 0 | -0.033 | – | 0.19 | 0.264 | -0.004 | – | 0.007 | -0.15 | -0.458 | – | 0.117 | – | 0.323 | -0.045 | – | -0.205 | 0.789
CHD4, A0A2R8Y521 | – | -0.315 | – | -0.053 | 0.103 | -0.342 | – | – | 0.149 | – | – | -0.117 | – | – | 0.155 | 0.046 | -0.086 | -0.454 | 0.133 | 0.167
